This passage reports Potency, outcome and max response results from PubChem BioAssay (NCATS).

“And” between values parts separate entries of the source, which are not always exact repeats. Identical values can stand only once. Inconclusive results are not listed. Values without a mark were called inactive. The source made the active and inactive calls. Unless noted, calls follow the shape of the dose curve; as a rule, active = well fitted curve in the direction sought with a large enough effect; inconclusive = small, poorly fitted or top-dose-only effect, or another doubt; inactive = no such curve, though single readings can be large; an effect the other way counts as inactive or inconclusive.

The nature of assay [1]: Confirmatory qHTS for small molecule stabilizers of the endoplasmic reticulum resident proteome: Secreted ER Calcium Modulated Protein (SERCaMP) assay (AID 1508628). Also: nearly all actives have a fitted effect of over 40% in size. Also: potency is read from the fitted curve at half-maximal effect. A digest of the protocol: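 We seeded SH-SY5Y-GLuc-SERCaMP cells, added compounds (three concentrations in the primary run, eleven up to 76.6 uM in confirmation), incubated 16 h, depleted ER calcium with thapsigargin, and read luciferase 4 h later.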
For orientation: In qHTS, concentration-response curves come from the screen itself.

The target of another assay is Papain (Carica papaya) (UniProt P00784). The assay is described as follows: Primary qHTS assay for inhibitors of the protease papain (AID 1645873).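 Also: papain turnover of Z-FR-AMC read as the AMC fluorescence gain over 10 min; series mostly up to about 50 µM; % is scaled to controls: 0 for no effect and ±100 for the full control effect.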
Sequence of Papain (Carica papaya) (P00784 whole entry, looked up): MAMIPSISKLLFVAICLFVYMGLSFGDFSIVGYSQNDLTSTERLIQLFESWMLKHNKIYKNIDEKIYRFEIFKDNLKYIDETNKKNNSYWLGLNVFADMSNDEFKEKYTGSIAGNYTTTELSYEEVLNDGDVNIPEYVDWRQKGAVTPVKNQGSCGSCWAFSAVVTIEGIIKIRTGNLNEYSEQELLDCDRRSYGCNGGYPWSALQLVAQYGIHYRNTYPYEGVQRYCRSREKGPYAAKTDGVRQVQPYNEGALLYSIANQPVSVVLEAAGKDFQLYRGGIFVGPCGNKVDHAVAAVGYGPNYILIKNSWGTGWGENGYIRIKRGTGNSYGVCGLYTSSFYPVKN
The nature of assay [2]: Primary qHTS for small molecule stabilizers of the endoplasmic reticulum resident proteome: Secreted ER Calcium Modulated Protein (SERCaMP) assay (AID 1508630). Also: % is scaled to controls: 0 for no effect and ±100 for the full control effect. A digest of the protocol: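 GLuc-SERCaMP-expressing SH-SY5Y cells, pretreated 16 h with compound, are challenged with thapsigargin to empty ER calcium stores; after 4 h, coelenterazine is added directly to the medium and luminescence is imaged.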

Assay [3] is described as follows: Cell Viability qHTS for small molecule stabilizers of the endoplasmic reticulum resident proteome (AID 1508629).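 Also: human SH-SY5Y neuroblastoma cells carrying the GLuc-SERCaMP reporter; compound exposure about 46 h in total before the viability read; % is scaled to controls: 0 for no effect and ±100 for the full control effect.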 As to conditions: cell viability counter-screen, 100 nM thapsigargin for final 4 h.
Assay [4] can be described thus: A High-Content qHTS Against Drug Library for the Identification of Small Molecules that Inhibit DYT1 Early Onset Primary Dystonia-Associated Cell Pathology (AID 1645839; calls by dose curve; also: potency is read from the fitted curve at half-maximal effect). The gist of the method:
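Flp-In T-REx 293 cells with tetracycline-inducible EGFP-delE hTOR1A (WT EGFP-hTOR1A as reference), 800 cells/well; compound added with tetracycline, 48 h at 37 C. Fixed, permeabilized cells imaged; %pathology (punctate TorsinA) primary, cell count counterscreen.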

In assay [5] the target is Cytochrome P450 2D6 (Homo sapiens) (UniProt P10635). The assay is described as follows: Cytochrome P450 family 2 subfamily D member 6 (CYP2D6) small molecule antagonists: luciferase biochemical (cell-free) qHTS assay (AID 1645840; active = well fitted curve in the direction sought with a large enough effect in the repeat runs; an effect the other way counts as inactive or inconclusive; also: nearly all actives have a fitted effect of over 55% in size; also: potency is read from the fitted curve at half-maximal effect). A digest of the protocol:
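P450-Glo luminescent screen: recombinant CYP2D6 enzyme–proluciferin substrate mix preincubated with compound 10 min at room temperature, then NADPH regeneration added for 1 h at room temperature. Detection reagent added for 20 min; luciferin light read as relative luminescence units.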

The target of assay [6] is Cytochrome P450 2C9 (Homo sapiens) (UniProt P11712). The assay is described as follows: Cytochrome P450 family 2 subfamily C member 9 (CYP2C9) small molecule antagonists: luciferase biochemical (cell-free) qHTS assay (AID 1645842; active = well fitted curve in the direction sought with a large enough effect in the repeat runs; an effect the other way counts as inactive or inconclusive; also: nearly all actives have a fitted effect of over 55% in size; also: potency is read from the fitted curve at half-maximal effect). The gist of the method: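 Luminescence, after 20 min with luciferin detection reagent, reflected CYP2C9 turnover during a 1 h NADPH-driven reaction at 37C. Enzyme-substrate mix contained 0.4% bovine serum albumin and was preincubated with compound 10 min at room temperature.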
Sequence of Cytochrome P450 2C9 (Homo sapiens) (P11712 whole entry, looked up): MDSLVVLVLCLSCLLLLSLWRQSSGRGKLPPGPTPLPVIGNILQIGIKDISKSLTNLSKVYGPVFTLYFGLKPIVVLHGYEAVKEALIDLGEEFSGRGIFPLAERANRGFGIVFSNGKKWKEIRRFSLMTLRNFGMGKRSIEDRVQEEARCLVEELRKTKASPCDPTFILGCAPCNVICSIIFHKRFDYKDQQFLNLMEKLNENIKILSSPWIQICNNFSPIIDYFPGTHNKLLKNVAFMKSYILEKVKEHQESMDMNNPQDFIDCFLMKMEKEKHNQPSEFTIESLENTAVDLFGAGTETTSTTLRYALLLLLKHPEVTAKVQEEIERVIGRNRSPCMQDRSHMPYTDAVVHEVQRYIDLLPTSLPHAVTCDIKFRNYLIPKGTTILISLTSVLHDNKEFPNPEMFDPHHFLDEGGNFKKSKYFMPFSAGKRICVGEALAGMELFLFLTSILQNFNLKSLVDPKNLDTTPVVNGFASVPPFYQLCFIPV

Assay [7] can be described thus: Primary qHTS for inhibitors of nuclear receptor binding SET domain protein 2 (NSD2) in an isogenic RCH-ACV NSD2 p.E1099K mutant (9B) (AID 1645876). Also: nearly all actives have a fitted effect of over 70% in size. Also: potency is read from the fitted curve at half-maximal effect.

Sequence of Cytochrome P450 2D6 (Homo sapiens) (P10635 whole entry, looked up): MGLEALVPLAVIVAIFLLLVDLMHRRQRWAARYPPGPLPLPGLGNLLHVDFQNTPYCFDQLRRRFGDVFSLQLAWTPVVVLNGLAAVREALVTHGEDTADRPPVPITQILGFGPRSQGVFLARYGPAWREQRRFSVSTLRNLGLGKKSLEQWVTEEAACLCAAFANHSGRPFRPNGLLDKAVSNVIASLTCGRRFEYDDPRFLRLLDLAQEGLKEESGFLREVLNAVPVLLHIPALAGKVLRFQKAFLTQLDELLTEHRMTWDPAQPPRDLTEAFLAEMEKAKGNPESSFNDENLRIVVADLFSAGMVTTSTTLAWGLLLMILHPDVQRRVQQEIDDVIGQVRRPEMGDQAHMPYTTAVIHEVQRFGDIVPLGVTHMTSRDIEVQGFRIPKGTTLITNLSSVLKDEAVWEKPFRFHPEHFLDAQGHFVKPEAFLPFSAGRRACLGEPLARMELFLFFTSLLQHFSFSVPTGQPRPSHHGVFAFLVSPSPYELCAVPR

As for `Clc1ccc2c(c1)N=C(N1CCNCC1)c1ccccc1N2`, in assay [1], the Potency is 14.1 µM (active) and 10 µM (active). Also, the outcome with Papain (Carica papaya) was inactive.
Regarding `Cc1oc(-c2ccccc2)nc1CCC(=O)c1ccc(CC2SC(=O)NC2=O)cc1` (stereo not given), the Potency result in assay [2] was “inactive”.
As for `C=CCNc1nc(NCC=C)nc(N2CCN(C(c3ccc(F)cc3)c3ccc(F)cc3)CC2)n1`, the max response in assay [3] was 26.9%. Moreover, the Potency entry in assay [4], in assay [5] and in assay [6] was “inactive” in each case.
In the case of `CC(C)C[C@@H]1[C@H](c2ccccc2)OC(=O)N1CCCN1CCCCCC1`, the Potency is 31.6 µM (active) in assay [1] and 0.776 µM (active) in assay [5]. Moreover, in assay [3], the max response was -0.48%. The Potency result in assay [6] is “inactive”.
Consider `O=C(O)Cn1cnnn1`, for which the Potency result in assay [1], in assay [4], in assay [5], in assay [6] and in assay [7] was “inactive” in each case.
Consider `CC(C)(c1ccc(O)cc1)c1ccc(O)cc1`, for which the Potency in assay [1] is 89.1 µM (active) and 44.7 µM (active) and 50.1 µM (active); in assay [4], 31.6 µM (active); in assay [5], 43.9 µM (active); in assay [6] it was 27.2 µM (active).
For `CN1CCC(Nc2ncc3ncnc(Nc4ccc(F)c(Cl)c4)c3n2)CC1`, the Potency entry in assay [1] and in assay [6] was “inactive” throughout. Besides, the Potency in assay [5] is 15.5 µM (active); in assay [7], 15 µM (active).
As for `O=C1NC(c2cccc([N+](=O)[O-])c2)=CCN1c1ccccc1O`, the Potency in assay [1] was 3.16 µM (active). Moreover, in assay [3], the max response was 23.5% and 15.8%. Besides, the Potency result in assay [2] and in assay [7] was “inactive” in each case. In addition, the outcome in the assay with Papain (Carica papaya) was inactive.
Consider `CN1CCC(N(Cc2cccs2)c2ccccc2)CC1`, for which the figures for the Potency in assay [1] and in assay [5] were 31.6 µM (active) and 0.49 µM (active), respectively. In assay [6], the Potency result is “inactive”.
Turning to `Nc1cccc2c(N)cccc12`, the Potency entry in assay [1] was “inactive”. The figures for the Potency in assay [5], in assay [6] and in assay [7] were 2.99 µM (active), 18.9 µM (active) and 24.3 µM (active), respectively.
As for `CO/N=C(/C(=O)N[C@@H]1C(=O)N2C(C(=O)O)=C(Cn3nnc(C)n3)CS[C@H]12)c1csc(N)n1`, the Potency entry in assay [2], in assay [4], in assay [5] and in assay [6] was “inactive” in each case.
